Most compounds without a hit are left out; they make up all but 6.8% or so of the library.
NADH enzymes: inhibitors of PK/LDH coupling enzymes, profiling panel, artefact control, biochemical, MLSMR library. coupled PK/LDH NADH assays, four targets. IC50, µM (highest dose often 10 µM). 65,000 tested, 0.02% active. AID 774, 2007;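 active = single-dose screening hits from any of four coupled enzyme assays that gave an IC50 when retested across doses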;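 note: the DPM-DC format reads NADH fluorescence rather than 340 nm absorbance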
Spn MK inh: S. pneumoniae MK inhibitors, primary screen, biochemical, PK/LDH-coupled NADH absorbance | mevalonate kinase [Streptococcus pneumoniae D39] | purified MK, PK/LDH-coupled NADH absorbance 340 nm | inhibition, % at 10 µM | 65,000 tested, 0.48% active;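 active = ranked among the strongest by inhibition in the single 10 µM screen, a fixed top-ranked set picked for dose follow-up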
Spn PMK inh: S. pneumoniae PMK inhibitors, primary screen, biochemical, mevalonate pathway, pilot trial included | phosphomevalonate kinase (Streptococcus pneumoniae D39) | purified PMK, PK/LDH-coupled NADH absorbance 340 nm | inhibition, % at 10 µM | 65,000 tested, 0.49% active | AID 539, 2006;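 active = top-ranked compounds by inhibition in the single 10 µM screen, taking a fixed number of the strongest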
A340 absorber: compound light absorbance at 340 nm, profiling panel, artefact control, biochemical, MLSMR library, data from PS, PMK, MK assays; fold change at 10 µM; compound absorbance at 340 nm, fold over control; 65,000 tested, under 10 active;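 active = at 10 µM dose, initial 340 nm absorbance at least 2 fold that of control wells; inactive = change under 2 fold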;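 note: initial absorbance extrapolated from kinetic A340 decline of NADH oxidation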
DPM-DC inhibit: S. pneumoniae DPM-DC inhibitors, primary screen, biochemical, PK/LDH-coupled NADH fluorescence | diphosphomevalonate decarboxylase (Streptococcus pneumoniae D39) | purified DPM-DC | calls only at 10 µM | 65,000 tested, 0.49% active | AID 556, 2006;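 active = the 320 compounds with the highest percent inhibition in the single-dose primary screen, excluding strongly autofluorescent ones, cut at about 32% in these data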;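 note: kinetic rate of NADH fluorescence loss reporting ADP formed by the decarboxylase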
Fluor 339 460: intrinsic fluorescence of library compounds, ex339/em460 – biochemical, MLSMR library, data from DPM-DC assay, artefact control, profiling panel; compound autofluorescence, ex339/em460 nm, NADH buffer; stronger effect = higher value; 1 = no-compound wells, NADH background; fluorescence fold increase at 10 µM; 65,000 tested, 5.5% active; AID 709, 2007;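 active = at 10 µM, mean starting fluorescence two-fold or more over control wells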;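 note: signal is the first read of a kinetic run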
Large screens that a line does not name were inactive; ! = not active in a repeat.

COc1ccccc1-n1c(N)c(C(=O)NCC2CCCO2)c2nc3ccccc3nc21 (stereo not given)	Fluor 339 460 2.4 (not shown: DPM-DC inhibit)
CCSc1nnc(-c2cccs2)o1	none
O=C(O)COc1ccc2nsnc2c1Cl	Fluor 339 460 3.73 (not shown: DPM-DC inhibit)
CCC(=O)Nc1cccc(-c2nc3ccccc3o2)c1	none
CCOC(=O)c1cc2c(=O)[nH]ccc2nc1C	Fluor 339 460 3.7 (not shown: DPM-DC inhibit)
CSc1ccc(C2Nc3ccccc3-c3cc(C)nn32)cc1 (stereo not given)	Fluor 339 460 2
CCS(=O)(=O)N1CCC(C(=O)NCc2ccco2)CC1	Spn PMK inh 26
Cc1ccsc1C1C(C(=O)O)c2ccccc2C(=O)N1C (stereo not given)	Spn MK inh 53, Spn PMK inh 85, DPM-DC inhibit active
O=C(Nc1ccc2nn(-c3ccccc3)nc2c1)c1ccc2c(c1)OCO2	Fluor 339 460 2.6
CCOc1ccccc1C(=O)N1CCCCC1C (stereo not given)	none
CCCn1c(SCC(=O)Nc2nnc(C)s2)nnc1-c1ccoc1C	none
CCN1C(=O)c2ccc(-c3nc4ccccc4c(=O)o3)cc2C1=O	Fluor 339 460 2.2 (not shown: DPM-DC inhibit)
Cn1c(SCCOc2cccc(Cl)c2)nnc1-c1ccncc1	Spn MK inh 90
CCOCc1nc(N)[nH]c(=O)c1Cc1ccc(OC(C)C)cc1	none
CCOC(=O)c1[nH]c2ccccc2c1NC(=O)CN1CCCCC1	none
CCN(C(=O)c1ccc(C(C)(C)C)cc1)c1nnc(Cn2nnc3ccccc32)s1	none
COc1ccc(-c2nnc(Nc3nc4c(OC)cccc4s3)o2)cc1	none
O=C(Nc1ccc(F)cc1)N1CCC(c2nc3c(nnn3Cc3cccc(Cl)c3)c(=O)[nH]2)CC1	Spn MK inh 49
Cc1nnc(SCC(=O)Nc2ncc(Cc3ccc(F)cc3)s2)n1N	Spn PMK inh 44
CCCC(=O)N(Cc1cc2cc(C)ccc2[nH]c1=O)c1ccccc1OC	none
COc1ccc(-c2nc3c(c(=O)n(C)c(=O)n3C)n2CC2CC(c3ccccc3)=NO2)cc1OC (stereo not given)	none
CCOC(=O)c1[nH]c2ccc(OC)cc2c1NC(=O)CCN1CCC(C)CC1	Fluor 339 460 2.5 (not shown: DPM-DC inhibit)
CCCc1cc(=O)[nH]c(SCC(=O)Nc2cc3c(cc2C(C)=O)OCO3)n1	Fluor 339 460 2.1
COc1ccc2cc(C(c3nnnn3C3CCCC3)N3CCc4ccccc4C3)c(=O)[nH]c2c1 (stereo not given)	none
COC(=O)c1sc(N2C(=O)C(O)=C(C(=O)c3ccc(C)o3)C2c2ccc(F)cc2)nc1C (stereo not given)	none
Cc1coc2c(C)c3oc(=O)c4c(c3cc12)CCCC4	none
CC1CN(C2CCN(C(=O)c3ccccc3Cl)CC2)CC(C)O1 (stereo not given)	Spn MK inh 41
COc1ccccc1-c1nnc(NC(=O)OCC(C)C)s1	none
Cc1cc(NCCCN2CCOCC2)n2ncc(-c3ccccc3)c2n1	Fluor 339 460 2.12
CCOC(=O)Cn1c(=O)oc2cc(S(=O)(=O)NCCc3ccc(OCC)c(OCC)c3)ccc21	none
COC(=O)c1cc(C(=O)OC)cc(S(=O)(=O)Nc2ccc(Cl)c(N)c2)c1	none
COc1ccc(C(=O)CCC(=O)N2CCN(c3ccc(N4CCOCC4)nn3)CC2)cc1	Fluor 339 460 2.1 (not shown: DPM-DC inhibit)
Cn1c(C(=O)N2CCN(c3ccccn3)CC2)cc2c(=O)n(C)c3ccccc3c21	none
COc1cc(=O)n(C)c2cc(N(C)C)ccc12	Fluor 339 460 4 (not shown: DPM-DC inhibit)
CC(C)OC(=O)c1cccnc1SCc1cc(=O)n2ccccc2n1	Spn PMK inh 28
COc1cccc(CN2CCN(C(=O)CC(C)C)CC2)c1	Spn MK inh 61
O=c1[nH]c(Nc2ccccc2)cc2ccccc12	Fluor 339 460 3.38 (not shown: DPM-DC inhibit)
CCOc1cc2c(C#N)c(N3CCOCC3)nc(N)c2c(N)n1	Fluor 339 460 5.1 (not shown: DPM-DC inhibit)
Cc1cc(C)c2c(n1)nn1c(N3CCN(Cc4ccccc4)CC3)cc(C)nc21	Fluor 339 460 3.9 (not shown: DPM-DC inhibit)
Cc1ccc(-c2cc(C(F)F)n3ncc(C(=O)NCc4ccco4)c3n2)cc1	Fluor 339 460 2.3 (not shown: DPM-DC inhibit)
CC1CCCN(c2nc3c(c(=O)[nH]c(=O)n3C)n2CCCc2ccccc2)C1 (stereo not given)	none
c1ccc2c(c1)[nH]c1c(NCC3CCCO3)ncnc12 (stereo not given)	Fluor 339 460 2.8
CCOC(=O)c1c(NC(=O)c2cccs2)sc(C)c1CC	Fluor 339 460 2.2 (not shown: DPM-DC inhibit)
CCOC(=O)c1oc2cc(O)ccc2c(=O)c1-c1ccccc1OC	none
CN1C(=O)c2ccccc2C(C(=O)O)C1c1cccc(F)c1 (stereo not given)	none
C=CCNc1oc(-c2ccc(OCC)cc2)nc1C#N	Fluor 339 460 2.3 (not shown: DPM-DC inhibit)
CC1CC(C)CN(S(=O)(=O)c2ccc(C(=O)Nc3nnc(-c4cccs4)o3)cc2)C1 (stereo not given)	Fluor 339 460 3.8 (not shown: DPM-DC inhibit)
COc1ccc2c(c1)c1c(n2C(C)=O)C(OC(C)=O)=NCC1	Fluor 339 460 2.3 (not shown: DPM-DC inhibit)
CCCCC(c1nnnn1CCOC)N1CCN(c2cccc(OC)c2)CC1 (stereo not given)	none
O=C1NC(=O)C(CC(=O)N(c2ccccc2)C2(C(=O)NC3CCCC3)CCCCC2)N1 (stereo not given)	DPM-DC inhibit active
COc1ccc(S(=O)(=O)N(Cc2ccccc2)Cc2nc(-c3ccccc3)no2)cc1	none
NC(=O)CCc1c[nH]c2ccccc12	none
O=C(Nc1cccc2nsnc12)c1cccs1	Fluor 339 460 3.6! (not shown: DPM-DC inhibit)
O=C(O)Cn1c(-c2ccccc2)nc2ccccc21	none
CCN(CC(=O)Nc1c(C(=O)OC)[nH]c2ccc(C)cc12)c1ccc2c(c1)OCO2	none
Cc1cc(-c2cccs2)n[nH]1	none
Cc1oc2c(CN3CCCC3)c(O)ccc2c(=O)c1-c1ccccc1	Fluor 339 460 3 (not shown: DPM-DC inhibit)
CCOC(=O)c1c(C)oc2ccc(O)c(CN(C)C)c12	none
CCOC(=O)N1CCC(NC(=O)CCc2nc(-c3ccc(C)cc3)no2)CC1	none
Cc1ccc2cc(COC(=O)c3ccncc3)c(=O)[nH]c2c1	none
CCc1cc2c(=O)c(Oc3ccccc3F)c(C)oc2c(CN(C)C)c1O	Fluor 339 460 2.22 (not shown: DPM-DC inhibit)
O=C(c1ccc(F)cc1)N1CCC(N2CCCCCC2)CC1	Spn MK inh 78, DPM-DC inhibit active
CC(C)OC(=O)CN1CCN(C2c3ccccc3-c3ccccc32)CC1	none

Screens: PubChem BioAssay, SRMLSC
